# Experimental data from publication PMC5540273 (PLoS ONE, 2017).
# Tests used:
# Conditions in all cases: concentration: 1 μM,replicates: in singlicate; n = 1
# [1] = tested on: PLK2
# [2] = tested on: PLK3
# [3] = tested on: PLK4
# [4] = tested on: PRKCD
# [5] = tested on: PRKCE
# [6] = tested on: PRKCH
# [7] = tested on: PRKCI
# [8] = tested on: PRKCQ
# [9] = tested on: PRKD1
# [10] = tested on: PRKD2
# [11] = tested on: PRKD3
# [12] = tested on: PRKG1
# [13] = tested on: PRKG2
# [14] = tested on: T1, PRKR
# T1 construct: gene EIF2AK2
# [15] = tested on: PRKX
# [16] = tested on: PRP4
# [17] = tested on: T2, PYK2
# T2 construct: gene PTK2B
# [18] = tested on: QSK
# [19] = tested on: RAF1
# [20] = tested on: RET
# 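Also: KINOMEscan kinase panel screen.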
smiles,measurement,setting,value
CS(=O)c1ccc(-c2coc3ccc(-c4n[nH]c(=O)o4)cc23)cc1 (stereo not shown),%Inh,[1],4%
same,%Inh,[2],6%
same,%Inh,[3],34%
same,%Inh,[4],24%
same,%Inh,[5],7%
same,%Inh,[6],0%
same,%Inh,[7],8%
same,%Inh,[8],2%
same,%Inh,[9],0%
same,%Inh,[10],4%
same,%Inh,[11],0%
same,%Inh,[12],4%
same,%Inh,[13],0%
same,%Inh,[14],20%
same,%Inh,[15],0%
same,%Inh,[16],14%
same,%Inh,[17],4%
same,%Inh,[18],0%
same,%Inh,[19],20%
same,%Inh,[20],12%
CN1CCN(CCCNc2nccc(-c3c(-c4ccc(F)cc4)nn4cc(C(N)=O)ccc34)n2)CC1 [GW622475],%Inh,[1],0%
same,%Inh,[2],0%
same,%Inh,[3],10%
same,%Inh,[4],29%
same,%Inh,[5],14%
same,%Inh,[6],22%
same,%Inh,[7],41%
same,%Inh,[8],42%
same,%Inh,[9],65%
same,%Inh,[10],67%
same,%Inh,[11],89%
same,%Inh,[12],6%
same,%Inh,[13],0%
same,%Inh,[14],2%
same,%Inh,[15],8%
same,%Inh,[16],0%
same,%Inh,[17],9%
same,%Inh,[18],30%
same,%Inh,[19],35%
same,%Inh,[20],38%
Cc1cccc2c(-c3ccncc3)c(-c3ccc(F)cc3)nn12.Cl [GW461487],%Inh,[1],0%
same,%Inh,[2],0%
same,%Inh,[3],0%
same,%Inh,[4],3%
same,%Inh,[5],10%
same,%Inh,[6],0%
same,%Inh,[7],23%
same,%Inh,[8],0%
same,%Inh,[9],2%
same,%Inh,[10],36%
same,%Inh,[11],0%
same,%Inh,[12],9%
same,%Inh,[13],8%
same,%Inh,[14],0%
same,%Inh,[15],3%
same,%Inh,[16],7%
same,%Inh,[17],22%
same,%Inh,[18],15%
same,%Inh,[19],11%
same,%Inh,[20],18%
CN(c1ccccc1CNc1nc(Nc2ccc3c(c2)CC(=O)N3)ncc1C(F)(F)F)S(C)(=O)=O,%Inh,[1],80%
same,%Inh,[2],49%
same,%Inh,[3],61%
same,%Inh,[4],73%
same,%Inh,[5],58%
same,%Inh,[6],0%
same,%Inh,[7],0%
same,%Inh,[8],80%
same,%Inh,[9],51%
same,%Inh,[10],31%
same,%Inh,[11],70%
same,%Inh,[12],0%
same,%Inh,[13],0%
same,%Inh,[14],0%
same,%Inh,[15],17%
same,%Inh,[16],0%
same,%Inh,[18],0%
same,%Inh,[19],0%
same,%Inh,[20],87%
